Screens (PubChem)
KB-V1 cytotox = kills drug-selected multidrug resistant KB-V1 cells; 400,000 compounds, 3.4% hits; Potency, µM (top dose mostly 46.1 µM), hits mostly cytotoxic; KB-V1 MDR cells viability, CellTiter-Glo, 72 h; further: nearly all actives have a fitted effect of over 60% in size
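KB-V1 MDR subline cells in DMEM (phenol-red free, 10% FBS) exposed to compounds in qHTS concentration series for 72 h at 37 degrees C. Viability read by CellTiter-Glo luminescence; concentration-effect curves fitted after normalization and correction.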
HT1080 IDH1KD tx = toxicity to HT-1080 IDH1 knockdown cells (counter line); HT-1080 IDH1 knockdown viability, ATP luminescence, 48 h; 360,000 compounds, 2% hits; Potency, µM (doses to about 46.1 µM), actives largely listed as cytotoxic
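After a 2 h attachment period, IDH1KD HT-1080 cells took pin-transferred compound for 48 h at 37 °C; ATP-based luminescence after 10 min room-temperature reagent incubation reported viability.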
HepG2 tox = HepG2 cytotoxicity, counter-screen for TGF-b inhibitors | AID 588856 | HepG2 CAGA-GFP viability, ATP luminescence, 18 h | 410,000 compounds, 0.76% hits | Potency, µM (highest dose often 46.1 µM), usual class: cytotoxic
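HepG2 CAGA-GFP cells (1000/well, DMEM with 1% FBS) received compound, then TGF-beta at 500 pg/mL final, and were incubated 18 hours at 37 degrees C. Viability was read by CellTiter-Glo luminescence. Media-only wells were set as complete cell-killing and DMSO as no toxicity.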
KB-3-1 cytotox = kills parental KB-3-1 adenocarcinoma cells. KB-3-1 viability, CellTiter-Glo ATP luminescence, 72 h. Potency, µM (top dose mostly 46.1 µM), most hits filed as cytotoxic. 400,000 compounds, 1.4% hits. AID 1347075; further: nearly all actives have a fitted effect of over 60% in size
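KB-3-1 parental drug-naive adenocarcinoma cells in DMEM/10% FBS, incubated 72 h at 37 C with pin-transferred compounds across a concentration series. Viability by CellTiter-Glo luminescence; concentration-response curves fitted after normalization.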
HT1080-NT tox = kills 2HG-producing HT-1080-NT fibrosarcoma cells | 360,000 compounds, 1.6% hits | HT-1080-NT fibrosarcoma viability, CellTiter-Glo ATP luminescence, 48 h | Potency, µM (top dose mostly 46.1 µM), actives largely listed as cytotoxic;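 further: NT is the 2HG producing partner of a matched IDH1 knockdown line; nearly all actives have a fitted effect of over 55% in size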
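A 48-hour cytotoxicity screen used HT-1080-NT cells plated 2 hours before compound delivery. ATP-based CellTiter-Glo luminescence measured viability, normalized to DMSO and no-cell controls.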
TGFb inhibitor = inhibitors of TGF-b signaling | HepG2 CAGA-GFP TGF-b/SMAD3 reporter, GFP fluorescence, 18 h; TGF-beta stimulated, 500 pg/mL final | Potency, µM (top dose mostly 46.1 µM), actives largely listed as inhibitors | 410,000 compounds, 1.2% hits; further: nearly all actives have a fitted effect of over 65% in size
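First, reporter cells (HEPG2 CAGA-GFP) rested 2 h at 37 degrees C. Next, compounds were pinned in and TGF-beta added to 500 pg/mL final. After 18 h, GFP was imaged per cell and summed per well.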
A number is an active result; i = inactive; ? = inconclusive; nt = no result shown; ! = a repeat was not active. Sampled rows, rich in hits. Any-hit rate of the full collection: about 6.6%. The call rests on the fitted dose curve; in most records, active means well fitted curve in the direction sought with a large enough effect; inconclusive means small, poorly fitted or top-dose-only effect, or another doubt; inactive means no such curve, though single readings can be large; an effect the other way counts as inactive or inconclusive.

SMILES	KB-V1 cytotox	HT1080 IDH1KD tx	HepG2 tox	KB-3-1 cytotox	HT1080-NT tox	TGFb inhibitor
CCCCc1nn2c(=O)cc(COC(=O)C(C)Oc3ccccc3)nc2s1 (centres undefined)	i	nt	i	i	nt	i
CCOc1ccc(NC(=O)CCS(=O)(=O)c2cc3c4c(c2)CCN4C(=O)CC3)cc1	i	nt	i	i	nt	i
O=C(Cc1cccc(C(F)(F)F)c1)Nc1ccccc1	i	i	i	i	i	i
COc1ccccc1C(NC(=O)C1CCN(CCOc2ccc3ccccc3c2)CC1)c1ccccn1 (centres undefined)	i	18µM	i	i	18µM	14µM
CCC(NC(=O)c1cccc(Cn2nc(C)c([N+](=O)[O-])c2C)c1)c1ccc(C(C)C)cc1 (centres undefined)	2.91µM	i	i	i	i	i
O=C1CC(c2ccco2)CC2=C1C(c1ccncc1)n1nc(C(F)(F)F)nc1N2 (centres undefined)	nt	nt	i	nt	nt	i
COC1=C(Nc2ccccc2)C(=O)c2ccccc2C1=O	?	13µM	i	20.6µM	?	15.8µM
c1ccc(CNc2c3c(nc4ncnn24)CCCC3)nc1	i	i	i	i	i	i
COc1ccc(-c2cc(C(=O)N3CCCc4ccccc43)no2)cc1	15µM	?	i	i	i	i
CC(=O)c1ccccc1NS(=O)(=O)c1cc2c(cc1C)NC(=O)CO2	i	nt	i	i	nt	i
CCn1c(SCC(=O)N2CCN(c3ccc(F)cc3)CC2)nc2ccccc2c1=O	?	i	i	i	i	i
O=Nc1nc2ncccn2c1-c1ccccc1	?	11.6µM	i	i	i	i
COc1ccc(C(=O)c2sc(Nc3ccccc3)nc2N)cc1OC	15µM	?	i	?	?	13µM
COc1ccc(Cc2nnc(NC(=O)c3ccccc3[N+](=O)[O-])s2)cc1	i	i	i	i	i	i
Cc1n[nH]c(C)c1N1C(=O)c2cccc3c(N4CCCCCC4)ccc(c23)C1=O	20.6µM	i	i	i	i	i
CN(C(=O)CSc1nc2ccc(NC(=O)COc3ccc(F)cc3)cc2s1)c1ccccc1	nt	nt	i	nt	nt	nt
C#CCOc1nc2c(c(=O)n(C)c(=O)n2C)n1Cc1ccccc1	i	i	i	i	i	?
O=Nc1c(O)[nH]c2ccc(F)cc12	i	i	i	i	i	i
COc1ccc2nc3n(c(=O)c2c1)-c1cc2ccccc2cc1C(=O)NC3Cc1ccc(O)cc1 (centres undefined)	i	3.3µM	i	i	6.5µM	?
O=[N+]([O-])c1cc(S(=O)(=O)C(F)(F)F)ccc1Sc1nc2ccccc2s1	?	?	17.8µM	3.26µM	23.1µM	?
Cc1cccc(N(C)C(=O)C2CCC(CNS(=O)(=O)c3cccc4nsnc34)CC2)c1 (centres undefined)	i	nt	i	?	nt	?
Cc1ccc(S(=O)(=O)Nc2ccc(NC(=O)Nc3cccc(C(F)(F)F)c3)cc2)cc1	?	?	18µM	?	?	16µM
C[C@@]12CC(=O)NC1N(C(=O)c1cccc(C(F)(F)F)c1)C(c1ccccc1OC(=O)c1cccc(C(F)(F)F)c1)C2 (some centres undefined)	i	i	i	i	i	12.6µM
CCCCn1c(SCC(=O)Nc2ccccc2C(F)(F)F)nc2ccsc2c1=O	2.59µM	i	i	i	i	?
CCOC(=O)Nc1ccc(S(=O)(=O)N2CCC(C)CC2)cc1	20.6µM	i	i	i	i	i
SMILES	KB-V1 cytotox	HT1080 IDH1KD tx	HepG2 tox	KB-3-1 cytotox	HT1080-NT tox	TGFb inhibitor
CSc1ccc(CCNC(=O)CCc2c(C)nc3c4cccnc4nn3c2C)cc1	i	nt	i	i	nt	i
CCn1cc([N+](=O)[O-])c(C(=O)N2N=C(c3ccc4ccccc4c3)CC2c2cc(Br)ccc2O)n1 (centres undefined)	?	?	i	?	20.6µM	20µM
COc1cccc(-c2nnc(NC(=O)c3ccc(S(=O)(=O)N4CCOCC4)cc3)o2)c1	?	i	i	5.8µM	i	i
CCC(=O)Nc1cc(-c2cccc(C)c2)nn1-c1ccccc1	i	nt	i	i	nt	i
CCCn1cc(S(=O)(=O)c2ccc(C)cc2)c(=O)c2cc(OC)ccc21	i	i	i	i	i	i
C/C(=N\N=C(N)N)c1ccc(Cl)cc1Cl	?	21µM	i	?	13µM	?
C=CCc1cccc(/C=N/NC(=O)CNc2ccccc2)c1O	i	18µM	i	i	?	?
O=C(NCCc1ccccc1)C(=O)c1c(-c2ccccc2)cc2ccccn12	20.6µM	i	i	i	i	i
CC(OC(=O)c1ccccc1NCCO)C(=O)NC1CCCCC1C (centres undefined)	9.2µM	i	i	i	i	?
O=c1c2ccccc2sn1-c1cc(S(=O)(=O)N2CCOCC2)ccc1N1CCOCC1	?	?	i	i	?	11µM!
COc1cccc(C(=O)C2CN(c3ccccc3)CC2c2ccc(Cl)cc2)c1 (centres undefined)	16µM	?	i	i	i	i
COC(=O)c1cc(Cl)c(NC(=O)C(C)C)cc1OC	i	i	i	i	i	i
CCOc1ccc(CCNC(=O)c2cccc(-n3cnnn3)c2)cc1OCC	18.4µM	i	i	i	i	i
COc1ccc(CCN(Cc2nc3ccccc3c(=O)[nH]2)C(=O)c2ccco2)cc1	20.6µM	i	i	i	i	i
c1ccc(CN2CCN(c3ncnc4c3[nH]c3ccccc34)CC2)cc1	2.59µM	?	i	18.4µM	?	?
CCCCCCCCCCCCCCCCCCNc1ccn(C2OC(COP(=O)(O)OCC3OC(n4cc(F)c(=O)[nH]c4=O)CC3O)C(O)C2O)c(=O)n1 (centres undefined)	i	10µM	i	?	?	?
CCOC(=O)Cn1cc(/C=C/[N+](=O)[O-])c2ccccc21	?	?	i	i	?	16µM
CCCCN(C)c1c(C)nc2ccc(C(=O)Nc3cc(-c4ccccc4)ccc3OC)cn12	i	?	12.6µM	i	?	?
CCc1ccc(N2C(=O)CN(Cc3cc(OC)c(OC)c(OC)c3)C2=S)cc1	7.3µM	i	i	i	i	?
CCn1c(CN2CCC(C)CC2)nc2cc(NC(=O)COc3ccc([N+](=O)[O-])cc3)ccc21	i	nt	i	i	nt	?
O=C(O)CSc1cc(NS(=O)(=O)c2ccc(Br)cc2)c2ccccc2c1O	?	16µM	i	i	21µM	?
Cc1c(C)n(Cc2ccccc2)c2ccc(C(=O)N3CCN(c4ccccc4F)CC3)cc12	?	nt	i	i	nt	i
Cn1nnc2c(NCc3ccco3)ncnc21	i	nt	i	i	nt	i
CCc1ccc(CNC(=O)Cc2ccc(NC(=O)C3=C(C)OCCS3)cc2)cc1	1.16µM	1.3µM	i	1.16µM	0.82µM	?
